The experiment has as its system Rolipram. Put plainly: selectivity profiling over binding targets, CYP450 – biochemical, Ricerca HitProfilingScreen, selectivity assay for S1P3 agonist project, profiling panel (AID 540351). As to conditions: Ricerca receptor/enzyme binding panel plus CYP450, at 30 µM, stronger effect = higher value.

Unmarked numbers belong to inactive results. No rule for the calls is given here.

As usually defined, the inhibition is the share of the control response that was lost under treatment.

For `O=C(c1cc(C2CC2)on1)N(C1CCCCC1)C1CCCCC1`, the inhibition is 18%.

The values are drawn from PubChem BioAssay AID540351 (The Scripps Research Institute Molecular Screening Center, 2011).
